Compounds with a hit are over-represented: about 7.5% of the library has one in this group of screens.
ELG1 DNA repair = qHTS screen for small molecules that inhibit ELG1-dependent DNA repair in human embryonic kidney (HEK293T) cells expressing luciferase-tagged ELG1; HEK293T ELG1-luciferase reporter, luminescence, 16 h; DNA damage induced by 5-fluorouridine; AID 504467, 2011; 2.3% of 330,000 active; Potency, µM (series often up to 46.1 µM), inactives show at the highest dose activity change, negative = inhibition, usual class: inhibitors; also: potency is read from the fitted curve at half-maximal effect; nearly all actives have a fitted effect of over 55% in size
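Quantitative HTS, concentration-response format. 2,000 cells/well co-treated with 5-fluorouridine and compound, 16 hr in 5% CO2 at 37 °C; ONE-Glo luminescence read after 30 min.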
TSHR antag = Antagonists of the Thyroid Stimulating Hormone Receptor: HTS campaign; TSHR-expressing cells, TSH-stimulated cAMP HTRF, 2 h; active compounds read low; activity change, negative = inhibition, % at 11.5 µM; 0.2% of 330,000 active; AID 504810, 2011;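 active = activity change below a set negative limit, meaning inhibition stronger than a set level, cut at about -70% in these data; inconclusive = activity change between two set negative limits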
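Cell-based HTRF cAMP assay; TSHR cells + compound, TSH EC80 (4nM final), 2 h, 37 deg C. Lysis with anti-cAMP cryptate and cAMP-d2, 30 min RT, read 665/620 nm.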
B2AR arrestin = qHTS assay of beta-arrestin-biased ligands of beta2-adrenergic receptor; Potency, µM (top dose mostly 46.1 µM), for the others: at the highest dose activation, most hits filed as activators; 0.02% of 330,000 active; beta-arrestin recruitment to beta2AR, cell-based reporter; AID 492947, 2010;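 also: potency is read from the fitted curve at half-maximal effect; 0% = DMSO controls and full agonism = EC100 isoproterenol or metaproterenol; nearly all actives have a fitted effect of over 65% in size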
Target sequence (P07550 whole entry, looked up): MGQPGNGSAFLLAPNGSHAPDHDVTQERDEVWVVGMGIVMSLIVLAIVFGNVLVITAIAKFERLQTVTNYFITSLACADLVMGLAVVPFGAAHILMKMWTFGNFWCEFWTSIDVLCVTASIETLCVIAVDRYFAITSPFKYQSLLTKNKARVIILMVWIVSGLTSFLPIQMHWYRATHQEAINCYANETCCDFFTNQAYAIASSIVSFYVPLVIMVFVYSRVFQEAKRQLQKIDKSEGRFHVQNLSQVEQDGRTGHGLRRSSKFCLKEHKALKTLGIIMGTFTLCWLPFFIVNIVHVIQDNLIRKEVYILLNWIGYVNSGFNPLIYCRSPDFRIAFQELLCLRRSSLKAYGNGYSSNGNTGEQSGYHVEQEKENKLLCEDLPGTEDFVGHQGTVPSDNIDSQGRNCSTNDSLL
VP16 counter = VP16 counterscreen qHTS for inhibitors of ROR gamma transcriptional activity; 3.5% of 310,000 active; Potency, µM (highest dose often 53.6 µM), without a hit: at the highest dose activity, negative = inhibition, usual class: inhibitors; Drosophila S2 Gal4-VP16 UAS-luciferase, luminescence, 20 h;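 also: Gal4-VP16 expression switched on by copper sulfate through the metallothionein promoter; potency is read from the fitted curve at half-maximal effect; nearly all actives have a fitted effect of over 50% in size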
RORg inh = qHTS for inhibitors of ROR gamma transcriptional activity; 5.4% of 310,000 active; Potency, µM (series often up to 53.6 µM), inactives show top-dose activity change, negative = inhibition, actives largely listed as inhibitors; Nuclear receptor ROR-gamma (Mus musculus), P51450; Drosophila S2 Gal4-RORgamma UAS-luciferase reporter, 20 h; also: potency is read from the fitted curve at half-maximal effect; nearly all actives have a fitted effect of over 60% in size
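Read-out: Photinus luciferase luminescence; inhibitors lower reporter signal. Insect Schneider cells with Gal4-ROR gamma fusion under metallothionein promoter, UAS reporter; 700 uM final copper sulfate induction, 20 hr, ambient temperature.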
An asterisk follows results filed as active; u = inconclusive; x = no result given; ! = repeats disagree; [ ] = remark or other dose. Unless noted, calls follow the shape of the dose curve; as a rule, active = well fitted curve in the direction sought with a large enough effect; inconclusive = small, poorly fitted or top-dose-only effect, or another doubt; inactive = no such curve, though single readings can be large; an effect the other way counts as inactive or inconclusive. Unless noted, % is scaled to controls: 0 for no effect and ±100 for the full control effect.

SMILES	ELG1 DNA repair	TSHR antag	B2AR arrestin	VP16 counter	RORg inh
COC1=C[C@H]2[C@H]3Cc4ccc(OC)c(O)c4[C@@]2(CCN3C)CC1=O	x	x	x	-5.8%	4.0%
COCCCNC(=S)NCCCNc1nc2cc(C)cc(C)c2cc1C#N	u	-14.2	-0.1%	u	6.31µM*
c1ccc([Se]c2c(-c3ccccc3)[se]c3ccccc23)cc1	x	x	x	13.6%	32.7%
COc1ccc2c3c([nH]c2c1)C(C)=NCC3	9.2µM*	-12.2	-1.7%	3.4%	u
CCCCC/C=C\C/C=C\C/C=C\C/C=C\CCCC(=O)NCCCl	x	x	x	-21.0%	-42.0%
C=CC[C@@H](CC(=O)N(CCO)Cc1ccccc1)C(=O)NC[C@@H](OC(=O)[C@@H](CC=C)CC(=O)OC(C)(C)C)c1ccccc1	20.6µM*	-8.1	-0.1%	x	x
CCCn1c(C(=O)c2ccccc2)nc2ccccc21	6.0%	1.7	-0.2%	12.4%[10 µM]	-33.5%
O=C(NCNC(=O)N[C@H]1C(=O)NC(=O)N1CO)N[C@H]1C(=O)NC(=O)N1CO	x	x	x	9.2%[17 µM]	-25.9%[16.9 µM]
N#CC(C#N)=NNc1ccc(-n2ccc(C(F)(F)F)n2)cc1	u	-76.1*	-0.6%	3.55µM*	5.01µM*
c1ccc(N=NNc2ccccc2)cc1	x	x	x	5.2%	17.9%
Nc1ncnc2c1ncn2[C@@H]1O[C@@H]2CO[P@](=O)(S)O[C@H]2[C@H]1O	x	x	x	-21.7%	-11.2%
CC(=O)c1cn(Cc2ccccc2C#N)c2ccccc12	7.3%	-23.6	0.2%	3.16µM*	u
CCCOC(=O)c1c(N)n(Cc2cccs2)c2nc3ccccc3nc12	20.6µM*	15.6	0.5%	8.7%	u
CC1=C/C(=N\NC(=S)NCCc2ccccc2)CC(C)(C)C1	u	-11.5	0.0%	u	0.501µM*
O=C(CC[N+](=O)[O-])OCC1OC(O)C(OC(=O)CC[N+](=O)[O-])[C@@H](OC(=O)CC[N+](=O)[O-])C1OC(=O)CC[N+](=O)[O-] (some centres not stated)	x	x	x	-15.7%	3.8%
Oc1ccc2c(c1)[C@@]13CCCCC1[C@@H](C2)N(CC1CCC1)CC3 (some centres not stated)	x	x	x	4.5%	21.3%
C[C@@H]1C[C@@H]([C@H](O)CC2CC(=O)NC(=O)C2)C(=O)[C@@H](C)C1	0.291µM*	10.0	-0.2%	0.0089µM*!	0.316µM*!
Oc1ccccc1/C=N/NP(=S)(c1ccccc1)c1ccccc1	0.0%	19.4	0.4%	5.9%	11.2µM*
NNC(N)=S	x	x	x	-12.7%	14.1µM*
c1ccc(NNc2ccccc2)cc1	x	x	x	-1.2%	-5.9%
O=c1c2ccccc2nc(/C=C/c2ccc3c(c2)OCO3)n1-c1cccc(O)c1	16.4µM*	36.0	-2.1%	-4.9%	24.8%
CC1N(C)c2cc(NC(=O)c3ccco3)c(P(=O)(Nc3ccc([N+](=O)[O-])cc3)N3CCOCC3)cc2C1(C)C (configuration not stated)	18.3µM*	-5.5	-0.1%	-3.9%	u
C=C(C)[C@]12C[C@@H](C)[C@@]34O[C@](Cc5ccccc5)(O[C@@H]1[C@@H]3C=C(COC(=O)Cc1ccc(O)c(OC)c1)C[C@]1(O)C(=O)C(C)=C[C@@H]41)O2	x	x	x	u	4.1%

Screens deposited in PubChem by National Center for Advancing Translational Sciences (NCATS).
